# Publication PMC5540273 (PLoS ONE, 2017)
# Tests used:
# Details in all cases: concentration: 1 μM, replicates: in singlicate; n = 1
# [1] = tested on: T1, RSK1(Kin.Dom.1-N-terminal)
# T1 construct: gene RPS6KA1
# [2] = tested on: T2, RSK1(Kin.Dom.2-C-terminal)
# T2 construct: gene RPS6KA1
# [3] = tested on: T3, RSK2(Kin.Dom.1-N-terminal)
# T3 construct: gene RPS6KA3
# [4] = tested on: T4, RSK2(Kin.Dom.2-C-terminal)
# T4 construct: gene RPS6KA3
# [5] = tested on: T5, RSK3(Kin.Dom.1-N-terminal)
# T5 construct: gene RPS6KA2
# [6] = tested on: T6, RSK3(Kin.Dom.2-C-terminal)
# T6 construct: gene RPS6KA2
# [7] = tested on: T7, RSK4(Kin.Dom.1-N-terminal)
# T7 construct: gene RPS6KA6
# [8] = tested on: T8, RSK4(Kin.Dom.2-C-terminal)
# T8 construct: gene RPS6KA6
# [9] = tested on: S6K1
# [10] = tested on: SBK1
# [11] = tested on: SGK2
# [12] = tested on: SGK3
# [13] = tested on: SGK
# [14] = tested on: SIK2
# [15] = tested on: SIK
# [16] = tested on: SLK
# [17] = tested on: T9, SNARK
# T9 construct: gene NUAK2
# [18] = tested on: SNRK
# [19] = tested on: SRC
# [20] = tested on: SRMS
# 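Further: KINOMEscan kinase panel screen.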
SMILES,%Inh [1] [%],%Inh [2] [%],%Inh [3] [%],%Inh [4] [%],%Inh [5] [%],%Inh [6] [%],%Inh [7] [%],%Inh [8] [%],%Inh [9] [%],%Inh [10] [%],%Inh [11] [%],%Inh [12] [%],%Inh [13] [%],%Inh [14] [%],%Inh [15] [%],%Inh [16] [%],%Inh [17] [%],%Inh [18] [%],%Inh [19] [%],%Inh [20] [%]
COc1cc(Nc2nccc(N3CCC(NC(=O)C(C)c4ccc(Cl)cc4)C3)n2)cc(OC)c1OC (stereo not drawn) [GSK1379757],21,0,2,1,0,0,0,5,0,12,0,0,0,0,1,1,19,0,13,0
Cc1ccc(Oc2ccc(Nc3ncnc4cc[nH]c34)cc2C)cn1,5,8,0,0,16,16,9,6,7,44,5,5,12,0,21,10,6,32,16,22
O=C(NCCNc1ccnc(Nc2ccc(F)cc2)n1)Nc1ccc2c(c1)OCO2 [GSK1379882],15,22,14,30,0,0,0,12,0,6,13,7,12,0,0,0,1,0,0,0
O=C(Nc1n[nH]c2nc(-c3ccccc3)c(Br)cc12)C1CC1 [SB-708998],0,0,7,29,0,0,18,2,0,17,0,0,5,0,5,20,4,18,4,0
COc1ccc(CNC(=O)NC2CCN(c3ccnc(Nc4ccc(F)cc4)n3)C2)cc1 (stereo not drawn) [GSK1379706],14,28,0,3,15,31,0,20,0,0,0,0,0,0,13,9,0,0,0,0
COC(=O)c1c(-c2ccccc2)c2cc(Br)ccc2c(=O)n1Cc1ccc(NC(=O)CCC(=O)O)cc1,0,5,0,29,16,15,0,26,0,1,18,0,6,0,6,1,0,0,25,0
Cl.c1ccc(Cn2cnc3cc(Nc4ncnc5ccccc45)ccc32)cc1 [GW272142],0,0,0,0,0,6,0,5,0,1,0,0,0,0,0,20,0,0,0,0
CCc1nc(-c2cccc(C)c2)c(-c2ccncc2)s1,0,91.2,0,0,11,10,0,94.6,0,0,0,0,0,4,2,26,0,9,0,0
COc1cc2nccc(Nc3cccc(Oc4ccccc4)c3)c2cc1OC.Cl [GW284543],0,0,0,0,10,0,0,0,0,16,0,0,37,0,0,21,0,0,7,55
Nc1n[nH]c2ncc(-c3ccccc3)cc12 [SB-517081],25,0,10,0,7,0,0,36,8,8,2,9,7,12,2,0,0,0,0,8
CCC(=O)c1c(-c2ccccc2)c2cc(Cl)ccc2c(=O)n1Cc1cc(S(C)(=O)=O)n(CC(F)F)n1,2,0,5,0,0,0,13,1,0,0,0,0,0,2,0,0,10,0,7,0
COc1cc2nccc(Nc3ccc(OCc4ccc(NC(C)=O)cc4)cc3)c2cc1OC.Cl [GW440135],0,0,19,0,4,0,2,0,9,5,0,0,2,4,0,3,0,0,14,20
COc1cc2ncn(-c3cc(OCc4ccncc4Br)c(C(N)=O)s3)c2cc1OC [GW854278],0,22,19,0,20,0,25,7,0,2,3,16,4,6,26,95.9,0,0,0,0
OCCCNc1nccc(-c2c(-c3cccc(C(F)(F)F)c3)nn3cc(C(F)(F)F)ccc23)n1 [GW630813],0,32,0,5,0,0,0,89,1,0,0,6,0,0,0,4,0,0,0,0
COc1cc2ncn(-c3cc(OCc4ccncc4)c(C(N)=O)s3)c2cc1OC [GSK336313],25,0,6,0,0,0,0,0,0,24,0,3,0,0,0,43,4,0,0,0
O=C(Nc1ccc2c(c1)OCO2)NC1CCN(c2ccnc(NCc3ccc(F)cc3)n2)CC1 [GSK1379859],1,0,3,99.5,0,0,0,0,8,11,0,0,0,0,0,12,0,0,17,0
CCS(=O)(=O)c1ccc(OC)c(Nc2ncc(-c3ccc(F)cc3)o2)c1.Cl [GW591947],11,0,0,22,0,2,0,3,0,0,2,0,0,0,2,6,0,0,0,0
Cc1cccc(-c2cc(-c3c[nH]nc3-c3ccccn3)ccn2)c1 [GW679395],9,0,0,7,6,12,0,49,0,5,6,0,0,0,0,0,0,0,53,0
CCCNC(=O)Nc1ccc(Oc2ncnc3ccn(C)c23)cc1,14,13,27,0,0,5,25,0,0,20,13,0,1,0,23,0,0,0,0,0
COc1cc(OC)cc(-c2cc3cnc(N)nc3nc2NC(=O)NC(C)(C)C)c1,23,0,0,0,0,0,0,0,0,0,0,17,0,0,6,0,0,1,0,0
CCC(=O)c1c(-c2ccccc2)c2cc(Cl)ccc2c(=O)n1Cc1cc(S(C)(=O)=O)n(CC(N)=O)n1,0,0,0,0,1,6,0,5,0,0,0,0,0,2,0,0,0,0,0,0
